Most compounds without a hit are left out; they make up all but 0.83% or so of the library.
LRH-1 inv ag: suppresses constitutive activity of human LRH-1 | inhibition, % at 3.6 µM | O00482 | hit rate 0.13% among 360,000 | AID 602396 | HEK293T StAR-luciferase reporter, LRH-1 transfected, 24 h;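 active = inhibition above the mean inhibition of all tested compounds plus 3 SD, cut at about 73% in these data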
NCOA3 inh: human NCOA3 inhibition; Q9Y6Q9; HEK293 GAL4-SRC3 luciferase reporter, luminescence; inhibition, % at 3.6 µM; hit rate 0.17% among 360,000; AID 588352;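 active = inhibition above a per-campaign cutoff, the mean of all compounds plus 3 SD, cut at about 60% in these data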;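 note: higher means less SRC3-driven luciferase light from the GAL4 reporter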
NCOA2 inhibitor: human SRC2 (NCOA2) inhibition | HEK293 GAL4-SRC2 luciferase reporter, luminescence | inhibition, % at 9 µM | hit rate 0.17% among 370,000;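 active = inhibition above the mean inhibition of all tested compounds plus 3 SD, set per campaign, cut at about 52% in these data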
SRC1 inh: inhibits human SRC1 coactivator. AID 588354. inhibition, % at 3.6 µM. Q15788. hit rate 0.12% among 360,000. HEK293 GAL4-SRC1 luciferase reporter, luminescence;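 active = inhibition above the campaign mean plus 3 SD, with each screening campaign given its own cutoff, cut at about 60% in these data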
NR2F2 inh: NR2F2 (human) inhibition, primary screen. HEK293T NGFI-A luciferase reporter, luminescence. hit rate 0.7% among 370,000. inhibition, % at 8.6 µM. P24468;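 active = inhibition above a per-plate cutoff, mean inhibition of test wells between control levels plus 3 SD, cut at about 38% in these data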;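 note: cells cotransfected with COUP-TFII expression vector driving the NGFI-A reporter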
Gal4-VP16 ctr: counter-screen for COUP-TFII antagonists: inhibitors of VP16. inhibition, % at 8.5 µM. HEK293 Gal4-VP16 luciferase reporter, luminescence. hit rate 25% among 2,500. AID 687007. shares compounds with NR2F2 inh; in the data active = inhibition above about 13%
NR2F2 inh conf: confirmation of human COUP-TFII (NR2F2) inhibitors | shares compounds with NR2F2 inh | HEK293 NGFI-A luciferase reporter, luminescence | inhibition, % at 8.5 µM | hit rate 45% among 2,500;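 active = mean inhibition over three repeats above a set limit taken from the earlier primary screen, cut at about 38% in these data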
A number is an active result; 0 = inactive; - = not tested or not shown.

SMILES	LRH-1 inv ag	NCOA3 inh	NCOA2 inhibitor	SRC1 inh	NR2F2 inh	Gal4-VP16 ctr	NR2F2 inh conf
Cc1cc(C=C2C(=O)c3ccccc3C2=O)c(C)n1-c1ccc(C(=O)O)cc1	0	0	0	0	0	-	-
Cc1ccc(NC(=O)c2cccnc2)cc1S(=O)(=O)N1CCOCC1	0	0	0	0	0	-	-
O=C(c1ccccc1)N1CCN(c2ncnc3sc4c(c23)CCC4)CC1	0	0	0	0	40.0	0	0
Cc1ccc(C)c(NC(=O)c2cccc3c2-c2ccccc2C3=O)c1	-	-	0	-	0	-	-
CCC1CCCCN1C(=O)c1cc(COc2ccc3ncccc3c2)on1 (stereo unspecified)	0	0	0	0	72	0	66
C#CCNC(=O)C[C@H]1C[C@@]2(C(=O)OC)C(=C[C@H](C(C)(C)C)O[C@@H]2C)N(CCC2=CCCCC2)C1=O	-	-	0	-	0	-	-
CC(=O)c1c(C)[nH]c(C(=O)OCC(=O)Nc2cc(S(=O)(=O)N3CCCC3)ccc2Cl)c1C	0	0	0	0	0	-	-
Cc1cccc(NC2=C/C(=N/S(=O)(=O)c3cccs3)c3ccccc3C2=O)c1	0	0	0	0	0	-	-
Cn1nc(CC(=O)Nc2ccc3c(c2)OCCO3)c2ccccc2c1=O	0	0	0	0	68	0	53
COc1cccc(CN(C)C(=O)CNC(=O)c2cccs2)c1OC	0	0	0	0	0	-	-
CC(C)(C)c1ccc(OCCC(=O)Nc2cccc(S(=O)(=O)NC3=NCCCCC3)c2)cc1	0	0	0	0	40	0	0
Clc1ccc(Nc2ncnc3ccc(Br)cc23)cc1	0	0	0	0	0	-	-
O=C(Nc1ccc(OCC(F)(F)C(F)F)c(C(F)(F)F)c1)c1ccccc1O	0	0	0	0	69	0	0
CCc1cc(C(=O)NC2CCCc3c2cnn3-c2cccc(C)c2C)n(C)n1 (stereo unspecified)	-	-	0	-	64.4	0	66.2
O=C1CC(c2ccc3c(c2)OCO3)Sc2nc3ccccc3n21 (stereo unspecified)	0	0	0	0	42	0	0
C[C@@H]1C=CCCO[C@]12C(=O)N(CC1CC1)c1ccccc12	-	-	0	-	0	-	-
COC(=O)[C@]12C[C@H](CC(=O)N3CCN(C(=O)C4CC4)CC3)C(=O)N(CCc3ccc(OC)c(OC)c3)C1=C[C@H](C(C)C)O[C@@H]2C1CC1	-	-	0	-	0	-	-
COc1ccc2nc(NC(=O)C3CCN(S(=O)(=O)c4cccs4)CC3)sc2c1	0	0	0	0	48	0	0
O=C(NCc1ccco1)O[C@H]1CC[C@@]23CCCN2C(=O)CCC[C@H]3C1	-	-	-	-	0	-	-
CCOC(=O)N1CCC(NC(=O)C2CCCN(Cc3nc(-c4cccc(C)c4)oc3C)C2)CC1 (stereo unspecified)	0	0	0	0	42	0	0
CC[n+]1c(C=C2C=C(C)OC(C)=C2)sc2ccccc21	75.6	67.9	0	0	76.8	0	64.0
CCOC(=O)c1ccc(NC(=O)c2ccc(C)c(S(=O)(=O)N3CCOCC3)c2)cc1	80	0	0	0	81	0	82
O=C(O)c1cccc(CSc2nnc(-c3ccc(Cl)cc3)o2)c1	0	0	54.6	0	39.6	36.6	0
CN(C)S(=O)(=O)c1cccc(NC(=O)CNc2cccc(S(=O)(=O)N3CCCCC3)c2)c1	0	0	0	0	44.9	0	0
COC(=O)c1cccc(-c2noc(-c3ccccc3F)n2)c1	0	0	0	0	0	-	-
CCN(CC)S(=O)(=O)c1ccc(Cl)c(NC(=S)NC(=O)C2CCCC2)c1	0	0	0	0	44	0	0
COc1cc(NC(=O)C2CCCN(S(=O)(=O)c3ccc(Cl)s3)C2)cc(OC)c1 (stereo unspecified)	-	-	0	-	0	-	-
COc1ccc(N2CCN(CCNS(=O)(=O)c3cccs3)CC2)cc1	-	-	0	-	0	-	-
O=C(N/N=C/c1cccc2ccccc12)c1ccncc1	0	0	0	0	0	-	-
O=C(Nc1ccccc1)C1=C[C@@H](C2CCCCC2)C[C@@H](OCCCCO)O1	0	0	0	0	39.6	0	0

Screens (PubChem BioAssay)
